Test results from PubChem BioAssay (NCI).
About 79,000 compounds went through this panel and 15% of them were active in at least one assay; those are over-represented in the sample as a whole. Activity calls are given as the source filed them. Rule as the data show it: active = growth inhibition above about 70%; inactive = the rest.

What was measured:
[1] = NCI Yeast Anticancer Drug Screen. Data for the rad52 strain (AID 147);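 also: 0% = growth of vehicle-treated control cultures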; details: S. cerevisiae rad52 mutant growth inhibition, active compounds read high
Method in brief: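 Genetically altered yeast (DNA damage repair defect) treated with compound; inhibition calculated relative to vehicle.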

[2] = NCI Yeast Anticancer Drug Screen. Data for the rad50EPP+ strain (AID 151);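 also: 0% = growth of vehicle-treated control cultures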; details: S. cerevisiae rad50 mutant strain, active compounds read high
Method in brief: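 Strain rad50EPP+; compound exposure; % growth inhibition vs vehicle.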

[3] = NCI Yeast Anticancer Drug Screen. Data for the mgt1 strain (AID 153); details: S. cerevisiae mgt1 mutant growth inhibition, active compounds read high
Method in brief: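 Read-out: yeast growth inhibition vs vehicle control. Strain mgt1, drawn from a panel altered in DNA damage repair or cell cycle control.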

[4] = NCI Yeast Anticancer Drug Screen. Data for the rad50 strain (AID 155);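 also: 0% = growth of vehicle-only cultures of the same strain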; details: S. cerevisiae rad50 strain growth inhibition, active compounds read high
Method in brief: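 Cells are treated with compound, grown, and their growth is then scored against vehicle-only cultures of the same repair-deficient yeast strain.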

[5] = NCI Yeast Anticancer Drug Screen. Data for the mec2-1 strain (AID 157); details: S. cerevisiae mec2-1 strain, active compounds read high
Method in brief: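 Cells of the genetically defined mec2-1 yeast strain are incubated with test compound. Inhibition of growth is calculated against vehicle-treated controls.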

[6] = NCI Yeast Anticancer Drug Screen. Data for the rad14 strain (AID 159);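 also: 0% = growth of vehicle-treated control cultures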; details: S. cerevisiae rad14 strain growth inhibition, active compounds read high
Method in brief: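 Readout: yeast growth inhibition, referenced to vehicle-only cultures. Strain bears a defined alteration in DNA damage repair.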

[7] = NCI Yeast Anticancer Drug Screen. Data for the sgs1 mgt1 strain (AID 161);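 also: 0% = growth of cultures given vehicle only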; details: S. cerevisiae sgs1 mgt1 strain, active compounds read high
Method in brief: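 Genetically altered yeast, compound exposure, growth inhibition relative to vehicle.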

[8] = NCI Yeast Anticancer Drug Screen. Data for the CLN2oe strain (AID 163);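 also: 0% = growth of vehicle-only control cultures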; details: S. cerevisiae CLN2oe strain, active compounds read high
Method in brief: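 Strain altered in cell-cycle control, incubated with compound; growth compared to solvent-treated controls.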

[9] = NCI Yeast Anticancer Drug Screen. Data for the cln2 rad14 strain (AID 165);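 also: 0% = growth equal to vehicle treated cultures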; details: S. cerevisiae cln2 rad14 strain, active compounds read high
Method in brief: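 The screen exposed genetically defined yeast (cln2 rad14) to test compounds and scored growth inhibition relative to vehicle-treated controls.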

[10] = NCI Yeast Anticancer Drug Screen. Data for the bub3 strain (AID 167); details: S. cerevisiae bub3 mutant strain, active compounds read high
Method in brief: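 Part of a panel of yeast mutants defective in DNA damage repair or cell cycle regulation. Each strain is grown with compound, and inhibition is calculated relative to solvent-treated cultures.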

[11] = NCI Yeast Anticancer Drug Screen. Data for the wt2 strain (AID 169);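 also: 0% = growth of vehicle-treated yeast cultures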; details: S. cerevisiae wt2 strain growth inhibition, active compounds read high
Method in brief: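 Steps: yeast strain treated with compound; growth recorded; inhibition calculated relative to cultures given vehicle alone.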

[12] = NCI Yeast Anticancer Drug Screen. Data for the mlh1 strain (AID 171);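 also: 0% = growth of vehicle-treated control cultures of the same strain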; details: S. cerevisiae mlh1 strain growth inhibition, active compounds read high
Method in brief: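 Yeast screen: mutant strain plus compound, growth scored against vehicle control wells.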

[13] = NCI Yeast Anticancer Drug Screen. Data for the sgs1 strain (AID 173);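 also: 0% = growth of vehicle-only control cultures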; details: S. cerevisiae sgs1 mutant, active compounds read high
Method in brief: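 Inhibition of yeast growth served as the measure. The mutant strain was treated with each compound, and growth was normalised to cultures receiving vehicle alone.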

[14] = NCI Yeast Anticancer Drug Screen. Data for the mlh1 rad18 strain (AID 175); details: S. cerevisiae mlh1 rad18 strain growth inhibition, active compounds read high
Method in brief: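 Compound-treated yeast growth, normalised to vehicle controls. Strain bears defined DNA repair mutations.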

[15] = NCI Yeast Anticancer Drug Screen. Data for the rad18 strain (AID 177); details: S. cerevisiae rad18 mutant growth inhibition, active compounds read high
Method in brief: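 Inhibition values reflect reduced yeast growth compared with vehicle-treated controls, using a strain engineered with a DNA damage repair defect.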

[16] = NCI Yeast Anticancer Drug Screen. Data for the wt1 strain (AID 149);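 also: 0% = growth of vehicle-treated wt1 cultures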; details: S. cerevisiae wt1 strain (SPY 50644) growth inhibition, active compounds read high
Method in brief: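 The wt1 strain was treated with compounds, and growth was compared with vehicle-treated cultures to give inhibition.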

[17] = at 5.0 µM (retest, dose inferred, filed as 0.5)
[18] = at 50.0 µM (retest, dose inferred, filed as 5.0)

Measured: growth inhibition

OC(CCNCc1ccccc1)c1ccc2ccccc2c1 (stereo unspecified)
inactive: [1]; at 1.2 µM 15% | [1]; at 3.7 µM 42% | [1]; at 11.0 µM 69% | [2]; at 1.2 µM -5% | [2]; at 3.7 µM -12% | [2]; at 11.0 µM 13% | [2]; at 33.0 µM 27% | [2]; at 100.0 µM 21% | [3]; at 1.2 µM 14% | [3]; at 3.7 µM 34% | [3]; at 11.0 µM 63% | [4]; at 1.2 µM 15% | [4]; at 3.7 µM 44% | [4]; [17] 22% | [5]; at 1.2 µM -1% | [5]; at 3.7 µM 10% | [5]; [17] 15% | [5]; at 11.0 µM 22% | [5]; at 33.0 µM 47% | [5]; at 50.0 µM 37.9% | [5]; at 100.0 µM 58% | [6]; at 1.2 µM 32% | [6]; at 3.7 µM 56% | [7]; [17] 9% | [8]; at 1.2 µM 19% | [8]; at 3.7 µM 53% | [8]; at 11.0 µM 68% | [9]; [17] 29% | [10]; at 1.2 µM 29% | [10]; at 3.7 µM 45% | [10]; [17] 37% | [10]; at 11.0 µM 68% | [11]; at 1.2 µM 24% | [11]; at 3.7 µM 65% | [12]; at 1.2 µM -4% | [12]; at 3.7 µM 31% | [12]; at 11.0 µM 45% | [13]; at 1.2 µM 18% | [13]; at 3.7 µM 20% | [14]; [17] 51% | [14]; at 50.0 µM 65.7% | [15]; at 1.2 µM -1% | [15]; at 3.7 µM 31% | [15]; at 11.0 µM 45%
active: [1]; at 33.0 µM 87% | [1]; at 100.0 µM 90% | [3]; at 33.0 µM 84% | [3]; at 100.0 µM 96% | [4]; at 11.0 µM 72% | [4]; at 33.0 µM 92% | [4]; [18] 88% | [4]; at 50.0 µM 75.5% | [4]; at 100.0 µM 94% | [5]; [18] 76% | [6]; at 11.0 µM 85% | [6]; at 33.0 µM 96% | [6]; at 100.0 µM 99% | [7]; [18] 93% | [7]; at 50.0 µM 80.7% | [8]; at 33.0 µM 80% | [8]; at 100.0 µM 93% | [9]; [18] 80% | [9]; at 50.0 µM 75.2% | [10]; at 33.0 µM 91% | [10]; [18] 91% | [10]; at 50.0 µM 72% | [10]; at 100.0 µM 96% | [11]; at 11.0 µM 83% | [11]; at 33.0 µM 95% | [11]; at 100.0 µM 96% | [12]; at 33.0 µM 80% | [12]; at 100.0 µM 95% | [13]; at 11.0 µM 70% | [13]; at 33.0 µM 92% | [13]; at 100.0 µM 95% | [14]; [18] 96% | [15]; at 33.0 µM 70% | [15]; at 100.0 µM 87%

O=C1c2ccccc2C(=O)c2cc(CCl)ccc21
inactive: [16]; at 1.2 µM 1% | [16]; at 3.7 µM 6% | [16]; at 11.0 µM 3% | [16]; at 33.0 µM 7% | [16]; at 100.0 µM 10% | [2]; at 1.2 µM 27% | [2]; at 3.7 µM 47% | [2]; at 11.0 µM 64% | [2]; at 33.0 µM 69% | [2]; at 100.0 µM 68% | [3]; at 1.2 µM -1% | [3]; at 3.7 µM 2% | [3]; at 11.0 µM 7% | [3]; at 33.0 µM 10% | [3]; at 100.0 µM 12% | [4]; at 1.2 µM 2% | [4]; at 3.7 µM 6% | [4]; [17] 20% | [4]; at 11.0 µM 12% | [4]; at 33.0 µM 13% | [4]; [18] 32% | [4]; at 50.0 µM 25% | [4]; at 100.0 µM 14% | [5]; at 1.2 µM 2% | [5]; at 3.7 µM 7% | [5]; [17] 12% | [5]; at 11.0 µM 17% | [5]; at 33.0 µM 20% | [5]; [18] 38% | [5]; at 50.0 µM 24.4% | [5]; at 100.0 µM 16% | [6]; at 1.2 µM 2% | [6]; at 3.7 µM 4% | [6]; at 11.0 µM 7% | [6]; at 33.0 µM 8% | [6]; at 100.0 µM 13% | [7]; [17] 15% | [7]; [18] 30% | [7]; at 50.0 µM 46.2% | [8]; at 1.2 µM -1% | [8]; at 3.7 µM -5% | [8]; at 11.0 µM 8% | [8]; at 33.0 µM 5% | [8]; at 100.0 µM 2% | [9]; [17] 4% | [9]; [18] 18% | [9]; at 50.0 µM 28% | [10]; at 1.2 µM 5% | [10]; at 3.7 µM 11% | [10]; [17] 39% | [10]; at 11.0 µM 19% | [10]; at 33.0 µM 25% | [10]; [18] 56% | [10]; at 50.0 µM 58.8% | [10]; at 100.0 µM 22% | [11]; at 1.2 µM 3% | [11]; at 3.7 µM 7% | [11]; at 11.0 µM 8% | [11]; at 33.0 µM 12% | [11]; at 100.0 µM 12% | [12]; at 1.2 µM 3% | [12]; at 3.7 µM 3% | [12]; at 11.0 µM 6% | [12]; at 33.0 µM 9% | [12]; at 100.0 µM 10% | [13]; at 1.2 µM 2% | [13]; at 3.7 µM 2% | [13]; at 11.0 µM 7% | [13]; at 33.0 µM 11% | [13]; at 100.0 µM 14% | [14]; [17] 29% | [14]; [18] 51% | [14]; at 50.0 µM 31.2% | [15]; at 1.2 µM 9% | [15]; at 3.7 µM 22% | [15]; at 11.0 µM 39% | [15]; at 33.0 µM 46% | [15]; at 100.0 µM 53%

Nc1ncc(-c2ccc(Br)cc2)s1
inactive: [16]; at 1.2 µM 9% | [16]; at 3.7 µM 17% | [16]; at 11.0 µM 22% | [2]; at 1.2 µM 19% | [2]; at 3.7 µM 29% | [2]; at 11.0 µM 47% | [3]; at 1.2 µM 1% | [3]; at 3.7 µM -1% | [3]; at 11.0 µM 2% | [4]; at 1.2 µM 7% | [4]; at 3.7 µM 7% | [4]; [17] 51% | [4]; at 11.0 µM 13% | [4]; [18] 51% | [5]; at 1.2 µM -22% | [5]; at 3.7 µM -1% | [5]; [17] 53% | [5]; at 11.0 µM -15% | [5]; [18] 55% | [6]; at 1.2 µM -25% | [6]; at 3.7 µM -8% | [6]; at 11.0 µM -1% | [7]; [17] 18% | [8]; at 1.2 µM 21% | [8]; at 3.7 µM 3% | [8]; at 11.0 µM -7% | [9]; [17] 56% | [10]; at 1.2 µM -8% | [10]; at 3.7 µM -8% | [10]; [17] -18% | [10]; at 11.0 µM -11% | [11]; at 1.2 µM 8% | [11]; at 3.7 µM 8% | [11]; at 11.0 µM 8%
active: [16]; at 33.0 µM 92% | [16]; at 100.0 µM 98% | [2]; at 33.0 µM 93% | [2]; at 100.0 µM 97% | [3]; at 33.0 µM 95% | [3]; at 100.0 µM 98% | [4]; at 33.0 µM 91% | [4]; at 50.0 µM 89.5% | [4]; at 100.0 µM 97% | [5]; at 33.0 µM 92% | [5]; at 50.0 µM 93% | [5]; at 100.0 µM 98% | [6]; at 33.0 µM 93% | [6]; at 100.0 µM 97% | [7]; [18] 99% | [7]; at 50.0 µM 92.7% | [8]; at 33.0 µM 90% | [8]; at 100.0 µM 97% | [9]; [18] 99% | [9]; at 50.0 µM 90.3% | [10]; at 33.0 µM 82% | [10]; [18] 99% | [10]; at 50.0 µM 89.8% | [10]; at 100.0 µM 97% | [11]; at 33.0 µM 93% | [11]; at 100.0 µM 98%
